High-throughput results from PubChem.
Only some compounds are listed: those with a hit (about 21% of all), similar ones and a draw of the others.
Sm TGR inh = inhibitors of Schistosoma mansoni thioredoxin glutathione reductase | Q962Y6 | purified TGR, DTNB reduction, TNB absorbance 405 nm | Potency, µM (series often up to 114 µM), for inactives: at the highest dose activity change, negative = inhibition, hits mostly inhibitors | 3% of 360,000 active | AID 485364; further: potency means the concentration at half of the fitted maximal effect; on the % scale 0 is the no-effect control and ±100 the full control effect; nearly all actives have a fitted effect of over 60% in size
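Kinetic colorimetric format: TGR-catalysed, NADPH-driven DTNB reduction monitored via TNB absorbance. Enzyme dispensed at 20 nM; compound exposure 15 min at room temperature before reaction start.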
Shiga toxin inh = blocks Shiga toxin action in Vero cells; Vero cells, Shiga toxin protein synthesis inhibition reporter; inhibition, % at 38.7 µM; AID 2315; 9.2% of 290,000 active; in the data active means inhibition mostly above about 28%, no sharp cut-off; inactive means mostly below about 43%; further: 0% is about no effect
Pf growth 48h = inhibits P. falciparum growth in the first generation, 48 h; 5.9% of 310,000 active; P. falciparum luciferase growth in erythrocytes, 48 h; Potency, µM (top dose mostly 28.7 µM), inactives show top-dose activity change, negative = inhibition, actives largely listed as inhibitors; AID 504832; further: potency means the concentration at half of the fitted maximal effect; on the % scale 0 is the no-effect control and ±100 the full control effect
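Parasite viability was followed by luminescence of a genomically integrated firefly luciferase. Cultures held 0.1% parasitemia at 2% hematocrit (final), incubated under 5% CO2 at 37 C.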
CHX counter = counter-screen for Shiga toxin inhibitors: cycloheximide protein synthesis inhibition. cell reporter, cycloheximide protein synthesis inhibition counterscreen. max response, %. 12% of 300,000 active; in the data active means max response mostly above about 13%, no sharp cut-off; inactive means mostly below about 14%; further: read at 38.3 µM for the half of the compounds with a filed dose; 0% is about no effect
NS1 inh = blocks influenza NS1 protein function. Potency, µM (highest dose often 46.1 µM), without a hit: at the highest dose activity, positive = more growth. AID 2326. 0.4% of 270,000 active; calls by dose curve; further: potency means the concentration at half of the fitted maximal effect; actives are rising curves; nearly all actives have a fitted effect of over 50% in size
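A cell-based growth assay was used: compounds that relieve NS1-induced slow growth of budding yeast raise OD600. Assay medium was yeast nitrogen base with ammonium sulphate and -URA supplement, pH 6.0, with 2% galactose.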
Pf growth 96h = P. falciparum growth inhibition at 96 hour, primary screen for plastid delayed-death inhibitors | P. falciparum luciferase reporter growth, 96 h | 6.9% of 320,000 active | Potency, µM (doses to about 28.7 µM), inactives show top-dose activity change, negative = inhibition, hits mostly inhibitors | AID 504834; further: potency means the concentration at half of the fitted maximal effect; on the % scale 0 is the no-effect control and ±100 the full control effect
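Infected RBCs, 2% Hct / 0.05% parasitemia final; luciferase-reporter P. falciparum; cpd 96 h, 37 C, 5% CO2; luciferase detection reagent; luminescence.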
Starred values were filed as active, the others as inactive; i = inactive; ? = inconclusive; . = not tested or not shown; [ ] = dose if it differs, or a comment. Unless noted, the call rests on the fitted dose curve; in most records, active means well fitted curve in the direction sought with a large enough effect; inconclusive means small, poorly fitted or top-dose-only effect, or another doubt; inactive means no such curve, though single readings can be large; an effect the other way counts as inactive or inconclusive.

SMILES | Sm TGR inh | Shiga toxin inh | Pf growth 48h | CHX counter | NS1 inh | Pf growth 96h
CC(=O)Nc1ccc(Sc2ncnc3scc(-c4ccccc4)c23)cc1 | 2% | -5 | -12% | -8 | -10% | ?
CCN(CC)C(=O)CSc1ncccc1-c1nc2ccccc2[nH]1 | 0% | 27 | 7% | 17* | 2% | 7%
Nc1nc(NC(=O)c2ccccc2)nn1-c1ccccc1 | -27% | 36* | 90% | 13* | -4% | 129%
Cc1c(C(=O)N2CCCCCC2)c(S(=O)(=O)NCc2ccccc2)c(C)n1C | 1% | . | . | . | . | .
CCN(CC(=O)Nc1cc(Cl)ccc1C)C(=O)c1cc([N+](=O)[O-])ccc1N1CCOCC1 | -2% | . | -14% | . | . | -1%
COc1ccc(CCNC(=O)Oc2ccccc2)cc1OC | 5% | 2 | -1% | -5 | 0% | ?
Cc1ccc(C2SCC(=O)N2Cc2ccccc2)cc1 (stereo unspecified) | -3% | -18 | -3% | -3 | -5% | 13µM*
COC(=O)C1CCCCN1C(=O)c1cc(COc2cccc3cnccc23)on1 (stereo unspecified) | -30% | -12 | -1% | -2 | -22% | -25%
N#CC1(NC(=O)COC(=O)c2ccccc2[N+](=O)[O-])CCCCC1 | -1% | . | 32% | . | . | -15%
O=C(NCCc1csc(-c2cccnc2)n1)c1ccc(F)c(F)c1 | 4% | . | . | . | . | .
CCOc1ccccc1C(=O)Nc1c(C(=O)Nc2ccc(F)cc2)oc2ccccc12 | -4% | . | . | . | . | .
CCN(CC)C(=O)CSc1nnc(-c2ccccc2)c(-c2ccccc2)n1 | -7% | 6 | 13% | -4 | -13% | -19%
O=C(Cn1ncc2c(=O)oc3ccccc3c21)NCCC1=CCCCC1 | 5% | 1 | -8% | -1 | -8% | 9.3µM*
Cn1nnnc1Sc1ncnc2scc(-c3ccccc3)c12 | 1% | 4 | 12µM* | 2 | -8% | -3%
CC(=O)Oc1ccc(C(=O)Nc2cccnc2)cc1 | -17% | 21 | 1% | -3 | 8% | 58%
Cc1cccc(C(=O)N(Cc2nc3ccccc3c(=O)[nH]2)C2CCCCC2)c1 | 0% | 16 | -24% | 1 | -5% | ?
O=C(COc1ccccc1Cl)NCCc1ccc2c(c1)OCCO2 | -4% | 58* | 55% | 42* | 2% | 11%
CCOc1ccc2noc3c2c1C(=O)c1ccccc1-3 | ? | 27 | 25% | 15 | -12% | 60%
Cc1nn(Cc2c(F)c(F)c(F)c(F)c2F)c(C)c1NC(=O)c1ccc(COc2cc(Cl)ccc2Cl)cc1 | 3% | 109* | 72% | 54* | 12% | 18%
Cc1ccc(C(=O)COc2nc(C)nc3ccccc23)cc1 | -1% | 80* | 232% | 24* | 0% | 49%
CCOC(=O)c1c(C)n(C)c2c1cc(OC(C)=O)c1ccccc12 | 2% | -24 | 40% | -1 | 9% | 66%
COCCSc1ccccc1C(=O)Nc1cc(C)ccn1 | 10% | -15 | 20% | 9 | -6% | 80%
Cc1cc(CSCc2ccc(Cl)cc2)no1 | -7% | 24 | 21% | 23* | -8% | 97%
COc1ccc(-c2nc3ccccc3s2)cc1NC(=O)c1ccc(C#N)cc1F | -2% | . | . | . | . | .
CCCCc1ccc(NC(=O)Nc2cnccn2)cc1 | -3% | 50* | ? | 23* | -34% | 4%
SMILES | Sm TGR inh | Shiga toxin inh | Pf growth 48h | CHX counter | NS1 inh | Pf growth 96h
CC1=C(C#N)c2nc(N)c(C#N)c(C)c2/C1=C\c1ccc(-c2ccccc2C(=O)O)o1 | 25µM* | -6 | 3% | 4 | . | ?
CSc1nc(C)cc(Nc2ccc(O)c(CN3CCCCC3)c2)n1 | . | . | . | . | -10% | .
COc1cc2c(cc1OC)C1O[C@](c3ccsc3)(C2)Oc2cc(-c3ccccc3)oc(=O)c21 | 7.1µM* | i | ? | -1 | 13% | 1.5µM*
O=C(COC(=O)/C=C/c1ccc(Cl)cc1Cl)Nc1ccc2c(c1)OCCO2 | 16% | 12 | 28% | 0 | 6% | 2.9µM*
CN(C)c1ccc(C(=O)NCc2ccc3c(c2)CCN3C(=O)c2ccccc2)cc1 | -2% | . | . | . | . | .
COc1ccccc1CNC(=O)COC(=O)c1cc(-c2ccco2)nc2ccccc12 | 10µM* | 17 | 16% | 20 | 9% | .
O=c1cc(-c2ccc(F)cc2F)[nH]c2ccccc12 | 1% | -8 | 11% | -1 | ? | 0%
NS(=O)(=O)c1ccc(NC(=O)CCn2c(=O)oc3ccccc32)cc1 | -2% | . | . | . | . | .
O=C(/C=C/c1ccccc1[N+](=O)[O-])OCC(=O)c1ccccc1 | 8% | 79* | 40% | 37* | -5% | -18%
COc1ccccc1OCC(=O)Nc1ccc(Cl)cc1 | -5% | 51* | 36% | 24* | -15% | 34%
CCOC(=O)N1CCN(CC(=O)Nc2sccc2C#N)CC1 | -1% | -20 | 14% | 1 | . | -9%
Cc1cccc(NC(=S)NNC(=O)c2csc(C)c2)c1 | 9% | 22* | 163% | 24* | -23% | 184%
O=C(Cc1ccc(F)cc1)Nc1ccc(F)c([N+](=O)[O-])c1 | 4% | -13 | -1% | -1 | -11% | ?
O=C(Nc1ccc(Cl)cc1)Nc1cc([N+](=O)[O-])ccc1F | 4% | 25 | ? | 3 | -31% | -102%
CN(Cc1ccco1)C(=O)C(Cc1ccccc1)NS(=O)(=O)c1ccc2c(c1)CCC(=O)N2 (stereo unspecified) | 40µM* | 13 | . | 4 | -72% | 68%
C[C@@H](CO)NC(=O)c1ccc2c3n(nc2c1)-c1ccc(Cl)cc1CO3 | -14% | 55* | 118% | 33* | -3% | 143%
COc1ccc(N2CCN(C(=O)CSc3c4c(nc5ccc(Cl)cc35)CCCC4)CC2)cc1 | 1% | . | . | . | . | .
O=C1c2ccc(-c3ccc(F)cc3OCc3ccccc3)cc2S(=O)(=O)c2cccc(C(=O)N3CCCC3)c21 | -9% | . | 4.7µM* | . | . | ?
O=C(Nc1ccc(Cl)cc1)Nc1csc([N+](=O)[O-])c1 | 5% | 100* | ? | 30* | -105% | ?
O=[N+]([O-])c1ccc(O)c(Nc2c([N+](=O)[O-])ccc3nonc23)c1 | -26% | -11 | -26% | -5 | 2% | 251%
CC(=O)Nc1ccc(NC(=O)Nc2ccccc2C)cc1 | 15% | -2 | 58% | 17 | 1% | 26%
O=C(CSCc1c(Cl)cccc1Cl)Nc1ccc2c(c1)OCCO2 | -14% | 76* | 49% | 59* | -13% | 3.3µM*
CC(C)NC(=O)CSc1ncccc1-c1nc2ccccc2[nH]1 | 2% | 24 | 1% | 13* | -14% | -7%
COc1cc2c(ccc3cc(OC)c(OC)c(O)c32)cc1O | 45µM* | 4 | ? | -5 | 0% | 4%
